Test results as given in PubChem BioAssay AID729 (The Scripps Research Institute Molecular Screening Center, 2007).
Out of some 97,000 compounds screened, about 450 (0.46%) were called active. Shown is part of a subset that was picked to be rich in actives. A number with no mark means an inactive call. No stated cut-off is given here; in the data, active means activation above about 16%; inactive means the rest.

Target: Sphingosine 1-phosphate receptor 2 (Homo sapiens) (UniProt O95136)
Assay: S1P2 receptor agonists, primary screen, cell-based (AID 729);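 further: 0% = vehicle low control and 100% = maximal reference agonist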
Details: S1P2-expressing cell line, agonist reporter read-out; at 4.5 µM; hits give high values

Sphingosine 1-phosphate receptor 2 (Homo sapiens), sequence (O95136 whole entry, looked up): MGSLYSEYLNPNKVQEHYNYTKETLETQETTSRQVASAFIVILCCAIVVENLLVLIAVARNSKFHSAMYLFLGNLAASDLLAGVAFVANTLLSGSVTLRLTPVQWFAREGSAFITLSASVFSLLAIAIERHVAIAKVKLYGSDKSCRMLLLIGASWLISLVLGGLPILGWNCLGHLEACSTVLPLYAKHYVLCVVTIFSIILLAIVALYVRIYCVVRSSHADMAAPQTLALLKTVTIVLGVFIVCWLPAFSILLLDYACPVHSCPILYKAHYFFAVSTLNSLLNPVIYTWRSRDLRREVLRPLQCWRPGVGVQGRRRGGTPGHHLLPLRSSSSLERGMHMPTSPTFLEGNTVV

Q: With `CN(C)S(=O)(=O)c1ccc(N2CCCC2)c(C(=O)NCc2ccccc2)c1` as the compound, how does the activation read?
A: -3.61%

Q: With `CCCCSc1[nH]c(=O)c(C(=O)OCC)cc1C#N` as the compound, how does the activation read?
A: -3.23%

Q: With `Cc1ccc(CNC(=O)C2CCCN2C(=O)NCc2ccccc2)cc1` (stereo not given) as the compound, how does the activation read?
A: -8.36%

Q: `CCOc1ccccc1NC(=O)c1cccnc1` was tested. Which activation did it give?
A: -2.14%

Q: For `CCC(C)NC(=O)c1c(N)n(/N=C/c2cccs2)c2nc3ccccc3nc12` (stereo not given), which activation is on record?
A: 11.4%

Q: Which activation does the source give for `CCOC(=O)c1nnn(-c2nonc2-n2cccc2)c1CN1CCOCC1` here?
A: -2.91%

Q: Which activation does the source give for `CSc1nc(N)c(C#N)c(-c2ccccc2Cl)c1C#N` here?
A: -7.07%

Q: For `CNC(=O)CN1C(=O)c2ccccc2S1(=O)=O`, which activation is on record?
A: -1.63%

Q: For `C=CCO/N=C(\C)c1c(O)c(C)c(-c2ccccc2)n(-c2ccccc2)c1=O`, which activation is on record?
A: -3%

Q: For `O=C(NC(C(=O)NCCN1CCOCC1)C12CC3CC(CC(C3)C1)C2)C1CCCCC1` (stereo not given), which activation is on record?
A: -4.77%

Q: With `CSCCC(NC(=O)COc1ccccc1)C(=O)OCC(=O)c1cc2ccccc2o1` (stereo not given) as the compound, how does the activation read?
A: 0.32%

Q: Which activation does the source give for `CN(C)CCCn1c(N)c(C#N)c2nc(C#N)c(C#N)nc21` here?
A: 12.8%

Q: How did the activation turn out when `C=CCn1c2ccccc2c2nnc(SC(CC)C(=O)Nc3nc(C)c(C(=O)OCC)s3)nc21` (stereo not given) was run?
A: 21.9% (active)

Q: With `O=c1[nH]c(-c2cccs2)nc2ccccc12` as the compound, how does the activation read?
A: 71.4% (active)

Q: How did the activation turn out when `CNc1nc(SC)nc(N(C#N)CC(=O)OC)n1` was run?
A: -6.48%

Q: How did the activation turn out when `CCCC1(C(=O)OCC)NC(c2ccc(N(C)C)cc2)C2C(=O)N(c3ccc4c(c3)OCCO4)C(=O)C21` (stereo not given) was run?
A: -0.77%

Q: `Cn1nnnc1SCC(=O)Nc1ccccc1C(=O)NC1CC1` was tested. Which activation did it give?
A: -4.5%

Q: Which activation does the source give for `CCOc1c2ccc(C(=O)NCc3ccc4c(c3)OCO4)cc2nn1C` here?
A: -2.43%

Q: `CC(C)n1c(-c2cccs2)nc2ccccc21` was tested. Which activation did it give?
A: -0.76%

Q: How did the activation turn out when `CC(C)C(=O)Nc1ccc2c(c1)oc1ccccc12` was run?
A: 0.25%

Q: Which activation does the source give for `COc1ccc2c(c1OC)C(=O)c1ccccc1C2=O` here?
A: -4.98%

Q: Which activation does the source give for `Cc1nc2ccccc2cc1O` here?
A: -0.52%

Q: With `O=C(NCc1ccc(Cl)cc1)c1cc(=O)nc2sc(-c3ccccc3)nn12` as the compound, how does the activation read?
A: -3.55%

Q: With `Cc1ccc(S(=O)(=O)/N=C(/Nc2ccccn2)c2ccc(Cl)cc2)cc1` as the compound, how does the activation read?
A: -4.9%

Q: With `O=C(CO/N=C/c1ccccc1O)NNC(=O)c1ccccc1Cl` as the compound, how does the activation read?
A: -5.77%
